About 410 targets per protein were measured; listed, in parts, are those with the strongest signals and a random draw of the rest.

Assay in all cases: glycan array binding signal (z-score within array); higher = stronger binding
Conditions in all cases: glycan notation: IUPAC condensed, linker removed

For experiment [1], the target named is Gal(b1-4)GlcNAc(b1-3)Gal(b1-4)GlcNAc(b1-3)Gal(b1-4)GlcNAc(b1-3)Gal(b1-4)GlcNAc(b1-2)Man(a1-3)[Gal(b1-4)GlcNAc(b1-3)Gal(b1-4)GlcNAc(b1-3)Gal(b1-4)GlcNAc(b1-3)Gal(b1-4)GlcNAc(b1-2)Man(a1-6)]Man(b1-4)GlcNAc(b1-4)[Fuc(a1-6)]GlcNAc. In outline:
(§1)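 Columns mapping to the same glycan were averaged after glycan names were converted to IUPAC-condensed notation. The data come from 3228 arrays in the Consortium for Functional Glycomics database, limited to those with an available protein sequence. Binding is reported as a within-array Z-score averaged across arrays of one protein sequence and across linkers.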

The target of experiment [2] is Gal(b1-4)GlcNAc(b1-3)Gal(b1-4)GlcNAc(b1-3)Gal(b1-4)GlcNAc(b1-3)Gal(b1-4)GlcNAc(b1-3)Gal(b1-4)GlcNAc(b1-2)Man(a1-3)[Gal(b1-4)GlcNAc(b1-3)Gal(b1-4)GlcNAc(b1-3)Gal(b1-4)GlcNAc(b1-3)Gal(b1-4)GlcNAc(b1-3)Gal(b1-4)GlcNAc(b1-2)Man(a1-6)]Man(b1-4)GlcNAc(b1-4)GlcNAc. An outline of the steps: as §1
For experiment [3], the target named is Gal(b1-4)GlcNAc(b1-3)Gal(b1-4)GlcNAc(b1-3)Gal(b1-4)GlcNAc(b1-3)Gal(b1-4)GlcNAc(b1-3)Gal(b1-4)GlcNAc(b1-3)Gal(b1-4)GlcNAc(b1-2)Man(a1-3)[Gal(b1-4)GlcNAc(b1-3)Gal(b1-4)GlcNAc(b1-3)Gal(b1-4)GlcNAc(b1-3)Gal(b1-4)GlcNAc(b1-3)Gal(b1-4)GlcNAc(b1-3)Gal(b1-4)GlcNAc(b1-2)Man(a1-6)]Man(b1-4)GlcNAc(b1-4)GlcNAc. In outline:
as §1

The target in experiment [4] is Gal(b1-4)GlcNAc(b1-3)Gal(b1-4)GlcNAc(b1-3)GalNAc. In outline:
as §1

The target in the next experiment is Gal3S(b1-4)Glc. An outline of the steps:
as §1

The target in another experiment is GalNAc(a1-3)Gal. An outline of the steps: as §1
In experiment [5] the target is GalNAc(b1-3)Gal(a1-4)Gal(b1-4)GlcNAc(b1-3)Gal(b1-4)Glc. In outline:
as §1

In a further experiment the target is Glc(b1-6)Glc. An outline of the steps:
as §1

The target in experiment [6] is GlcNAc(b1-2)Man(a1-3)[GlcNAc(b1-4)][GlcNAc(b1-2)Man(a1-6)]Man(b1-4)GlcNAc(b1-4)GlcNAc. An outline of the steps:
as §1

Experiment [7] addresses GlcNAc(b1-3)Gal(b1-4)GlcNAc(b1-2)[GlcNAc(b1-3)Gal(b1-4)GlcNAc(b1-6)]Man(a1-6)[GlcNAc(b1-3)Gal(b1-4)GlcNAc(b1-2)Man(a1-3)]Man(b1-4)GlcNAc(b1-4)GlcNAc. In outline: as §1
Experiment [8] addresses GlcNAc(b1-3)Gal(b1-4)GlcNAc(b1-3)Gal(b1-4)GlcNAc(b1-3)Gal(b1-4)GlcNAc(b1-3)Gal(b1-4)GlcNAc(b1-2)Man(a1-3)[GlcNAc(b1-3)Gal(b1-4)GlcNAc(b1-3)Gal(b1-4)GlcNAc(b1-3)Gal(b1-4)GlcNAc(b1-3)Gal(b1-4)GlcNAc(b1-2)Man(a1-6)]Man(b1-4)GlcNAc(b1-4)[Fuc(a1-6)]GlcNAc. In outline: as §1
Experiment [9] addresses GlcNAc(b1-3)Gal(b1-4)GlcNAc(b1-3)GalNAc. In outline: as §1
Experiment [10] deals with GlcNAc(b1-3)Gal(b1-4)GlcNAc(b1-3)[GlcNAc(b1-3)Gal(b1-4)GlcNAc(b1-3)]GalNAc. In outline:
as §1

The target of experiment [11] is Neu5Ac(a2-3)Gal(b1-3)GlcNAc(b1-2)Man(a1-3)[Neu5Ac(a2-3)Gal(b1-3)GlcNAc(b1-2)Man(a1-6)]Man(b1-4)GlcNAc(b1-4)GlcNAc. An outline of the steps: as §1
Experiment [12] addresses Neu5Ac(a2-3)Gal(b1-3)GlcNAc(b1-4)Gal(b1-4)Glc. An outline of the steps:
as §1

Experiment [13] concerns the target Neu5Ac(a2-3)Gal(b1-3)GlcNAc(b1-6)GalNAc. An outline of the steps:
as §1

Experiment [14] deals with Neu5Ac(a2-3)Gal(b1-3)GlcNAc6S. In outline:
as §1

For experiment [15], the target named is Neu5Ac(a2-3)Gal(b1-4)[Fuc(a1-3)]GlcNAc(b1-2)Man. In outline: as §1
The target in experiment [16] is Neu5Ac(a2-3)Gal(b1-4)[Fuc(a1-3)]GlcNAc(b1-6)[Neu5Ac(a2-3)Gal(b1-3)]GalNAc. In outline:
as §1

The target in another experiment is Neu5Ac(a2-6)Gal. An outline of the steps: as §1
The target in experiment [17] is Neu5Ac(a2-6)Gal(b1-4)GlcNAc(b1-2)Man(a1-3)Man(b1-4)GlcNAc(b1-4)GlcNAc. An outline of the steps:
as §1

Experiment [18] deals with Neu5Ac(a2-6)Gal(b1-4)GlcNAc(b1-2)[Neu5Ac(a2-6)Gal(b1-4)GlcNAc(b1-4)]Man(a1-3)[GlcNAc(b1-4)][Neu5Ac(a2-6)Gal(b1-4)GlcNAc(b1-4)Man(a1-6)]Man(b1-4)GlcNAc(b1-4)GlcNAc. An outline of the steps:
as §1

Experiment [19] addresses Neu5Ac(a2-6)Gal(b1-4)GlcNAc(b1-6)[Gal(b1-3)]GalNAc. In outline:
as §1

B1: PX9961A-pdi-456-24-456 (Parabacteroides distasonis) (protein)
chain: KTSSTQLPTIDAISSVADLTNAVNGVYEQQATEVGSYGAEFTLLADLRSGDFQSISTVNHAGPMYRYQTGKNDEMVYSFYKLFYNSLARLNNVLAAAENLEGADVDILKGELYAMRALYHFDLARVFAKLPSTTDMNDLGIVLSTEVYPTDYIGTRATLQQTYDQILKDIETALPLLSKDKQTGHINYWGALAIRARAYLYLEKNKEALADCKEIIASSPYKLYTRDEYIGAWDKEGTNEAIFEILVTPNYNAQRNSIGYFTHASGYGECAATESFLEELAKHPGDIRTELFAKETDNGYDGTYPQKYKGRDGQIYVNNPKVVRLSEVYLIAAEAALKAGDTSAAAGYMNTLRKNRIENYTDVASITLDDILLERRLELFTEGHTAWDAWRNGKSVNNKFVGEVKPGDYRTIMAIPIGEITVSRGQLIQNPGY
Turning to B1, the “glycan array binding signal (z-score)” value in [1] is 6.49; in [2], 2.59; in [3] it was 7.59; in experiment [4], 0.087; with Gal3S(b1-4)Glc, -0.121; with GalNAc(a1-3)Gal, 3.31. In addition, the “glycan array binding signal (z-score)” value in experiment [5] was 0.012; with Glc(b1-6)Glc, -0.218; in experiment [6] it was -0.42; in [7], 0.033; in experiment [8] it was 2.18; in experiment [9] it was 0.389. For the same molecule, the “glycan array binding signal (z-score)” value is -0.009 in experiment [10]; -0.512 in experiment [11]; -0.437 in experiment [12]; 0.343 in [13]; 0.048 in experiment [14]; -0.398 in experiment [15]. The “glycan array binding signal (z-score)” value was 0.273 in experiment [16]; -0.046 with Neu5Ac(a2-6)Gal; -0.293 in experiment [17]; -0.061 in experiment [18]; -0.445 in experiment [19].

The values are drawn from the supplement of paper PMC8728848.
